Source: PubChem BioAssay (National Center for Advancing Translational Sciences (NCATS))
HCV inh – qHTS Assay for Inhibitors of Hepatitis C Virus (HCV) | Huh7.5.1 HCVcc-Cre infection, luciferase reporter, 44 h | actives 3.4% (n = 340,000) | Potency, µM (titrated, usually from 41.8 µM), usual class: inhibitors
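A cell-based infection assay in which seeded cells (1,000 per well) receive test compound after 4 h, are inoculated with HCVcc-Cre at approximately 0.5 moi, and are incubated 44 h before luminescence detection.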
Shiga inhibitor – A qHTS for Small Molecule Inhibitors of Shiga Toxin; Vero cells, Shiga toxin protein synthesis inhibition reporter; inhibition, % at 38.7 µM; actives 9.2% (n = 290,000); in the data active = inhibition mostly above about 28%, no sharp cut-off; inactive = mostly below about 43%
CHX counter – Cycloheximide Counterscreen for Small Molecule Inhibitors of Shiga Toxin. cell reporter, cycloheximide protein synthesis inhibition counterscreen. max response, %. actives 12% (n = 300,000). AID 2314, 2010; in the data active = max response mostly above about 13%, no sharp cut-off; inactive = mostly below about 14%; also: read at 38.3 µM for the half of the compounds with a filed dose
Pf growth 48h – Primary qHTS for delayed death inhibitors of the malarial parasite plastid, 48 hour incubation. P. falciparum luciferase growth in erythrocytes, 48 h. Potency, µM (highest dose often 28.7 µM), hits mostly inhibitors. actives 5.9% (n = 310,000). AID 504832, 2011
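Luciferase-expressing parasites in RBCs, 2% Hct / 0.1% parasitemia final; RPMI 1640 + 0.5% Albumax; 37 C, 5% CO2, one generation; luminescence read-out, lower signal = inhibition.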
HCMV antiviral – qHTS Assay for inhibitors of the human cytomegalovirus (HCMV); HFF cells, HCMV-luciferase reporter, 72 h; stronger effect = lower value; activity change, negative = inhibition, % at 57.5 µM; actives 4.5% (n = 410,000); in the data active = activity change below about -60%; inconclusive = no clear call, values can overlap the other calls; inactive = above about -39%
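Steps: HFFs plated, 16 h 37C; compounds added; HCMV-luciferase added to MOI 1 PFU/cell; 72 h 37C; OneGlo reagent, 5 min room temperature; luminescence read, normalized to controls.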
Pf growth 96h – Primary qHTS for delayed death inhibitors of the malarial parasite plastid, 96 hour incubation; P. falciparum luciferase reporter growth, 96 h; Potency, µM (doses to about 28.7 µM), hits mostly inhibitors; actives 6.9% (n = 320,000); AID 504834, 2011
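Luminescence readout: decreased luciferase signal marks inhibited growth of reporter-expressing P. falciparum in infected red cells (2% hematocrit, 0.05% parasitemia final), exposed to compound two generations (96 h, 37 C, 5% CO2).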
Numbers stand for hits; - = inactive; ? = inconclusive; . = no result shown; + = active, no number; [ ] = dose if it differs, or a comment. Rows were chosen to be rich in hits. Some 21% of all compounds tested hit in one or more screens of this group. Unless noted, calls follow the shape of the dose curve; as a rule, active = well fitted inhibition curve with a large enough effect; inconclusive = small, poorly fitted or top-dose-only effect, or another doubt; inactive = no such curve, though single readings can be large or run the other way.

SMILES	HCV inh	Shiga inhibitor	CHX counter	Pf growth 48h	HCMV antiviral	Pf growth 96h
CCc1nc2sc3c(N4CCC(C)CC4)ncnc3c2c2c1CCCC2	.	.	.	.	-	.
CCc1nc(OCc2ccco2)c2sc3nc4c(cc3c2n1)COC(C)(C)C4	?	-	-	-	-	.
CCc1c(C)nc(Nc2nc(C)c3ccc(OC)cc3n2)[nH]c1=O	?	-	-	.	-	7.4µM
CCC(CC)c1nnc(NC(=O)c2cccc(S(=O)(=O)N3CCOCC3)c2)s1	-	.	.	.	?	.
Cc1ccc(-n2c(O)c(/C=N/c3ncn[nH]3)c3ccccc3c2=O)cc1	?	-	-	-	?	?
CCN(CC)CCCNC(=O)c1sc2ncn(CC(=O)Nc3ccc(C)c(Cl)c3)c(=O)c2c1C	14µM	-	-	13µM	-63	-
Cc1ccc(S(=O)(=O)c2cn(C)c3cc(N4CCCCCC4)c(F)cc3c2=O)cc1	.	.	.	.	-	.
Cc1ccc2nc(-c3cccnc3SCC(=O)N3c4ccccc4CC3C)[nH]c2c1 (stereo not drawn)	?	135.8	30.8	?	-	?
CCCCN1C(=O)C(O)(c2c[nH]c3ccccc23)c2cc(Br)ccc21 (stereo not drawn)	.	.	.	.	-	.
CCOC(=O)c1c(NC(=O)COc2ccccc2OCC)sc2c1CC(C)(C)NC2(C)C	?	.	.	?	.	12µM
Cc1cc(C)c2c(=O)cc(C(=O)Nc3sc4c(c3C(=O)NCc3ccco3)CCCC4)oc2c1	.	.	.	.	-	.
Cn1c(=O)oc2cc(S(=O)(=O)CCC(=O)NCc3ccccc3)ccc21	.	.	.	.	-	.
CC(=O)Oc1ccc(/C=C2/SC(=S)N(Cc3ccccc3)C2=O)cc1	-	-	-	-	-	?
Cc1ccc(-c2cc(C(=O)N3CCOCC3)c3ccccc3n2)o1	-	.	.	.	-	.
CCOc1ccc(NS(=O)(=O)c2ccc3[nH]c(=O)[nH]c3c2)cc1	-	-	-	-	?	-
Clc1ccc(-c2c[nH]c3ccccc23)nn1	-	-	-	-[1.15 µM]	?	-
Fc1cccc(NC(=S)Nc2cccnc2)c1	-	-	-	-	?	-
N#C/C(=C/c1ccc(Br)o1)C(N)=O	-	-	-	?	-	-
COc1ccccc1C(CNC(=S)NCc1ccccc1)N1CCCC1 (stereo not drawn)	-	-	-	?	-72	?
CCN(CC)S(=O)(=O)c1ccc2nc(NC(=O)c3cccs3)sc2c1	-	65	48	-	-	.
O=C(CN1C(=O)CC(c2ccccc2)=Nc2ccccc21)NCc1ccccc1	-	-	-	-	-	-
COc1ccccc1-c1cc2c(Nc3ccc(NC(C)=O)cc3)nccc2[nH]1	.	.	.	.	-	.
O=C(NN=C1CCCCCC1)c1ccc2c(c1)OCO2	-	-	38	-	-	-
COc1ccccc1N(C)S(=O)(=O)c1ccc(C(=O)N(C)Cc2ccc(OC(F)F)cc2)cc1	4µM	.	.	12µM	-	?
COc1ccc(N=C2SC(C(=O)N3CCN(c4ccc([N+](=O)[O-])cc4)CC3)CC(=O)N2C)cc1 (stereo not drawn)	?	-	-	14.7µM	-	-
SMILES	HCV inh	Shiga inhibitor	CHX counter	Pf growth 48h	HCMV antiviral	Pf growth 96h
Clc1cc(Cl)c2nc(N3CCOCC3)sc2c1	-	51	31	-	-	.
COc1cccc(-c2nc(SCC(=O)Nc3ccc4c(c3)OCCO4)c(-c3ccc(C)cc3)[nH]2)c1	.	.	.	.	-	.
O=C(Oc1ccc(C(=S)N2CCOCC2)cc1Cl)c1ccccc1F	-	.	-	-	-	-
Cc1ccc(NC(=O)COC(=O)c2ccc(Cl)cc2)cc1S(=O)(=O)N(C)C	-	-	-	?	-	-
COc1ccccc1C(=O)Nc1nnc(-c2ccc(F)cc2)s1	-	-	-	-	-	?
c1cnn(-c2nc(N3CCOCC3)nc(N3CCOCC3)n2)c1	-	-	-	-	-	-
O=C(O)c1cc(-c2c[nH]c3ccccc23)nc2ccc3ccccc3c12	-	-	-	-	-	-
COc1ccccc1Oc1coc2cc(OC(=O)N3CCOCC3)ccc2c1=O	-	-	-	-	-	-
COC(=O)c1c(NC(=O)CCC(=O)O)sc2c1CCCCC2	-	-	-	-	?	-
Cc1cccc(Cc2c(C)nc3c(C(=O)N4CCN(Cc5ccc6c(c5)OCO6)CC4)cnn3c2C)c1	?	-	-	?	?	?
Cn1cc(CN2CCC(CO)CC2)c(-c2ccc(Oc3ccccc3)cc2)n1	-	-	-	-	?	-
COC(=O)c1cccc(C23CC4(C2)[C@H](CN(Cc2cccnc2)[C@@H]4c2ccccc2)C3c2ccc(Cl)nc2)c1 (stereo partly drawn)	?	-	-	13µM	-	12µM
Cc1ccc(C(=O)NC2CCCc3ccccc32)o1 (stereo not drawn)	-	-	-	-	-	?
Cn1nnnc1SCc1nc2ccccc2s1	-	94	38	-	-	-
O=S(=O)(N/N=C/c1ccccc1OCc1ccc(Cl)cc1)c1ccccc1	?	+	23	-	-83	?
Cc1ccsc1C=Nc1ccc(O)cc1	-	-	15	?	.	-
O=c1[nH]c(=S)[nH]c2c1C(c1ccc(F)cc1)OC(CCOCc1ccccc1)C2 (stereo not drawn)	.	.	.	.	-	.
CCOC(=O)C1=C(C)N=C2SC(C)C(=O)N2C1c1ccc(OC(C)=O)c(OC)c1 (stereo not drawn)	-	-	-	?	-	-
CS(=O)(=O)c1ccccc1C(=O)Nc1nc2ccccc2[nH]1	-	-	-	-	-	-
O=C(Nc1nc2ccccc2[nH]1)c1cccc([N+](=O)[O-])c1	-	58	47	-	-	-
CN(CC(=O)Nc1ccc(F)cc1)C(=O)COc1ccccc1Cc1ccccc1	-[8.37 µM]	.	.	?	-	5.2µM
Cn1c(=O)n(CCCc2ccccc2)c(=O)c2c1nc1n2CCN1c1ccc(F)cc1	.	.	.	.	-	.
CNC(=S)Nc1ccc(C(N)=O)cc1	-	-	-	?	-	?
Cc1ccc(C(=O)NNC(=O)c2ccc(NC(=O)C(C)(C)C)cc2)cc1	-	-	-	-	-	14.7µM
C/C(=N\NC(=O)c1nnn(-c2nonc2N)c1CN(C)c1ccccc1)c1ccc(O)cc1	-	-	-	-	-60.5	-
SMILES	HCV inh	Shiga inhibitor	CHX counter	Pf growth 48h	HCMV antiviral	Pf growth 96h
CC(C)n1ncc2c(C(=O)Nc3cccc(S(=O)(=O)N(C)C)c3)cc(C3CC3)nc21	?	.	.	12µM	-	?
COC(=O)C(NC(=O)CCC(=O)N[C@@H](C(=O)OC)c1ccccc1)c1ccccc1 (stereo partly drawn)	-	-	-	-	-	-
Cc1cc(C(=O)COC(=O)COc2ccc(C#N)cc2)c(C)n1C1CC1	-	.	.	-	-	-
CCOc1ccc(-n2c(-c3ccc(OC)cc3)c[n+]3c2CCCCC3)cc1	7.9µM	-	-	0.74µM	-99	?
COc1ccc(CNC(=O)COC(=O)c2cc(-c3ccc(Cl)s3)nc3ccccc23)cc1	-	-	-	-	-	.
Cc1ccc(C)c(SCC(=O)OC/C(O)=C(\C#N)c2nc3ccccc3[nH]2)c1	-	-	-	?	-102	?
O=C(O)C1Nc2ccc(C(F)(F)F)cc2C2OCCC12 (stereo not drawn)	-	.	.	.	-	.
